Data: PubChem BioAssay AID493169 (National Center for Advancing Translational Sciences (NCATS), 2011)
Results filed as inconclusive are left out. Values without a mark were called inactive. Activity calls are given as the source filed them. Calls follow the shape of the dose curve; as a rule, active = well fitted inhibition curve with a large enough effect; inconclusive = small, poorly fitted or top-dose-only effect; inactive = flat fitted curve, though single readings scatter.

Test: CHOP2 Reporter Counterscreen Assay for Inhibitors of Ubiquitin-specific Protease USP2a;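 also: activated enterokinase alone at 50 pM in a cell-free format rather than USP2a or CHOP2; nearly all actives have a fitted effect of over 55% in size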
Conditions: purified enterokinase, fluorogenic substrate, 485/531 nm; series mostly up to 38.3 µM; activity change, negative = inhibition: at the top concentration
Procedure, shortened: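 Cell-free counterscreen with pre-activated enterokinase alone (50 pM final) in 20mM Tris-HCl pH 8.0, 2mM CaCl2, 2mM beta-mercaptoethanol, 0.05% CHAPS; compound preincubation 30 min RT, reporter substrate 25nM final, fluorescence read after 10 min (Ex 485/Em 531).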
% is scaled to controls: 0 for no effect and ±100 for the full control effect; potency is read from the fitted curve at half-maximal effect.

Row | SMILES | activity change, negative = inhibition | Potency
1 | CC(C)(C)NC(=O)C(c1ccco1)N(C(=O)c1ccc(CN2CCOCC2)o1)c1ccccc1 (stereo not given) | -0.938% | –
2 | CSc1ncccc1C(=O)OCC(=O)N1CCOCC1 | 14.9% | –
3 | CCOC(=O)Nc1ccc(S(=O)(=O)Nc2cc(C)nc(C)n2)cc1 | 1.95% | –
4 | C#CCOCCOCCOCCNc1nc(N2CCN(C(=O)CCCCCCCCCCNC(=O)Cn3cc(CCCCCN)nn3)CC2)nc(N2CCN(C(=O)CCCCCCCCCCNC(=O)[C@H](CO)n3cc(CCCCCN)nn3)CC2)n1 | – | 11.2 µM (active)
5 | CC(C)C(=O)N=c1sc2cc(F)cc(F)c2n1C | -2% | –
6 | COc1ccc(C2CC(=O)N3CN(c4ccccc4F)CSC3=C2C#N)cc1OC (stereo not given) | -1.25% | –
7 | COc1cc(/C=C/c2cc[n+](C)cc2)ccc1OCC(=O)Nc1ccc(Cl)c(Cl)c1 | – | 11.2 µM (active)
8 | O=C(COC(=O)c1cc(-c2ccc(Cl)s2)nc2ccccc12)NCc1ccco1 | – | 10 µM (active)
9 | O=C(NCCC1=CCCCC1)C1CCCN(S(=O)(=O)c2cnc[nH]2)C1 (stereo not given) | -0.374% | –
10 | O=C(N/N=C1\CC(c2ccccc2)Oc2ccccc21)c1ccc(O)cc1 (stereo not given) | 4.04% | –
11 | CC(OC(=O)CN(C)S(=O)(=O)c1ccc(Cl)cc1)C(=O)Nc1ccc(N2CCOCC2)cc1 (stereo not given) | 1.51% | –
12 | CC(NC(=O)COc1ccccc1-c1ccccc1)c1ccccc1 (stereo not given) | -0.69% | –
13 | O=c1cc(CO)oc(CN2CCN(Cc3ccccc3)CC2)c1O | 5.35% | –
14 | COc1ccc2nc(C)cc(SCC(=O)N/N=C/c3c(OC)ccc4ccccc34)c2c1 | -0.214% | –
15 | CCC1SC2=NC(C)=C(C(=O)OCCOC)C(c3ccc(C(=O)OC)cc3)N2C1=O (stereo not given) | 0.0445% | –
